In PubChem BioAssay (NCATS):
Where “and” joins values, the source holds several entries; their conditions need not be identical. Equal values may be shown once. Results filed as inconclusive are left out. A number with no mark means an inactive call. Calls of active or inactive are those of the source. Calls come from the whole dose curve; as a rule, active = well fitted cell-killing curve with a large enough effect; inconclusive = small, poorly fitted or top-dose-only effect; inactive = flat fitted curve, though single readings scatter. Where a SMILES comes first, the peptide text is derived from it. Bridges are numbered along the chain shown (N, C = ends). [ ]: non-standard residue; d: D form. hArg = N=C(N)NCCCC[C@H](N)C(=O)O; Mpa = O=C(O)CCS

assay: Cellular viability qHTS for adrenocortical cancer (ACC) cell line SW-13 (AID 1963989); conditions: SW-13 ACC cells viability, CellTiter-Glo, 48 h; activity (max response): stronger effect = lower value; note: nearly all actives have a fitted effect of over 65% in size;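 for activity (max response): cells grown in serum-free medium with ITS supplement; % is set by controls: 0 for no effect and ±100 for the full control effect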
In short: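 SW-13 cells in ITS-supplemented serum-free DMEM were plated overnight, then exposed for 48 h at 37C to compound titrations (up to 46 uM final). Viability was read by CellTiter-Glo luminescence; four-parameter logistic fits gave IC50 and efficacy.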
Potency is the fitted concentration of half-maximal effect.

Row | Compound | Potency | activity (max response)
1 | CN(C)c1ccc(C(=C2C=CC(=[N+](C)C)C=C2)c2ccccc2)cc1 | 0.82 µM (active) | 
2 | CCOc1ccccc1O[C@H](c1ccccc1)[C@H]1CNCCO1 |  | -2.45%
3 | NC(=O)[C@@H]1CSSCCC(=O)N[C@@H](CCCCN=C(N)N)C(=O)NCC(=O)N[C@@H](CC(=O)O)C(=O)N[C@@H](Cc2c[nH]c3ccccc23)C(=O)N2CCC[C@H]2C(=O)N1 ([Mpa][hArg]GDWPC-NH2; disulfide 1-7) |  | 17.5%
4 | N[C@H](Cc1c[nH]c2ccccc12)C(=O)O |  | 5.49%
5 | OCCOCCN1CCN(C2=Nc3ccccc3Sc3ccccc32)CC1 |  | -9.48%
6 | C[C@@]12CCC[C@H]1[C@@H]1CC[C@H]3C[C@@H](O)CC[C@]3(C)[C@H]1CC2 |  | -0.85%
7 | N[C@@H](Cc1cc(I)c(O)c(I)c1)C(=O)O |  | 8.5%
8 | COC(=O)C1=C(C)NC(C)=C(C(=O)OCCc2ccc(N3CCN(C(c4ccccc4)c4ccccc4)CC3)cc2)C1c1cccc([N+](=O)[O-])c1 (centres undefined) |  | 7.28%
9 | O=C(c1ccc(F)c(F)c1Nc1ccc(I)cc1F)N1CC(O)([C@@H]2CCCCN2)C1 | 12.6 µM (active) | 
10 | CC[C@H](c1ccc(O)cc1)[C@@H](CC)c1ccc(O)cc1 | 5.17 µM (active) | 
11 | CS(=O)(=O)c1ccc(-c2cnc(NCc3ccco3)n3cnnc23)cc1 |  | -12%
12 | COc1cccc(-c2c(C)n(Cc3c(F)cccc3C(F)(F)F)c(=O)n(C[C@H](NCCCC(=O)O)c3ccccc3)c2=O)c1F |  | 3.23% and 7.63%
13 | OC(CCN1CCCCC1)(c1ccccc1)c1ccccc1 |  | 3.2%

assay: Cellular viability qHTS for adrenocortical cancer (ACC) cell line NCI-H295R (AID 1963990); conditions: CellTiter-Glo ATP luminescence, 48 h; series mostly up to 46.1 µM; note: nearly all actives have a fitted effect of over 60% in size;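 for activity change, negative = viability loss: 0% = DMSO only wells and -100% = full killing with cytotoxic reference compound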
In short: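 Luminescent ATP read-out (CellTiter-Glo, 20 min RT) after 48 h drug exposure of NCI-H295R cells; a titration up to 46 uM final. Data normalized to doxorubicin (100% inhibition) and DMSO (0%); 4-parameter fit gives IC50, max response.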

Row | Compound | activity change, negative = viability loss | Potency
14 | CN(C)CCNC(=O)COc1c2cccc1Cc1cccc(c1OCC(=O)NCCN(C)C)Cc1cccc(c1OCC(=O)NCCN(C)C)Cc1cccc(c1OCC(=O)NCCN(C)C)C2 | 4.99% [at 9.17 µM] | 
15 | CN(C)c1ccc(C(=C2C=CC(=[N+](C)C)C=C2)c2ccccc2)cc1 |  | 0.92 µM (active)
16 | COc1ncc(Nc2ncc(C(C)N3CCN(S(C)(=O)=O)CC3)cc2-c2nc(C)nc(N)n2)cc1F (centres undefined) |  | inactive
17 | Cc1c(N)c(=O)n(-c2ccccc2)n1C |  | inactive
18 | Cc1ccc2nc(N)[nH]c(=O)c2c1Sc1ccncc1 |  | inactive
19 | CCOc1ccccc1O[C@H](c1ccccc1)[C@H]1CNCCO1 |  | inactive
20 | NC(=O)[C@@H]1CSSCCC(=O)N[C@@H](CCCCN=C(N)N)C(=O)NCC(=O)N[C@@H](CC(=O)O)C(=O)N[C@@H](Cc2c[nH]c3ccccc23)C(=O)N2CCC[C@H]2C(=O)N1 ([Mpa][hArg]GDWPC-NH2; disulfide 1-7) |  | inactive
21 | N[C@H](Cc1c[nH]c2ccccc12)C(=O)O |  | inactive
22 | Cc1ccccc1C(=O)N1CC/C(=N\OS(=O)(=O)O)c2ccc(Cl)cc21 |  | inactive
23 | Nc1ccc(S(=O)(=O)Nc2ccccc2)cc1 |  | inactive
24 | OCCOCCN1CCN(C2=Nc3ccccc3Sc3ccccc32)CC1 |  | inactive
25 | C[C@@]12CCC[C@H]1[C@@H]1CC[C@H]3C[C@@H](O)CC[C@]3(C)[C@H]1CC2 |  | inactive
26 | CO[C@H]1C=CO[C@@]2(C)Oc3c(C)c(O)c4c(O)c(c(/C=N/N5CCN(C)CC5)c(O)c4c3C2=O)NC(=O)/C(C)=C\C=C[C@H](C)[C@H](O)[C@@H](C)[C@@H](O)[C@@H](C)[C@H](OC(C)=O)[C@@H]1C |  | inactive
27 | N[C@@H](Cc1cc(I)c(O)c(I)c1)C(=O)O |  | inactive
28 | COc1ccc(-c2ccc3c(N4CCOC[C@@H]4C)nc(N4CCOC[C@@H]4C)nc3n2)cc1CO |  | 0.178 µM (active)
29 | COC(=O)C1=C(C)NC(C)=C(C(=O)OCCc2ccc(N3CCN(C(c4ccccc4)c4ccccc4)CC3)cc2)C1c1cccc([N+](=O)[O-])c1 (centres undefined) |  | inactive
30 | O=C(c1ccc(F)c(F)c1Nc1ccc(I)cc1F)N1CC(O)([C@@H]2CCCCN2)C1 |  | 5.62 µM (active)
31 | COC(=O)C1=C(C)NC(C)=C(C(=O)OC)C1c1ccccc1[N+](=O)[O-] |  | 9.2 µM (active)
32 | Nc1nc(OCc2cc(Br)cs2)c2[nH]cnc2n1 |  | inactive
33 | COCCNc1cc(NC(=O)N2CCCc3cc(CN4CCN(C)CC4=O)c(C=O)nc32)ncc1C#N | -1.4% [at 9.17 µM] | 
34 | CC[C@H](c1ccc(O)cc1)[C@@H](CC)c1ccc(O)cc1 |  | 2.59 µM (active)
